Bioassay records (PubChem)
Efflux pump mplx: inhibitors of Candida antifungal efflux pumps expressed in yeast; AID 485275; hit rate 0.44% among 330,000; S. cerevisiae Candida pump triplex, Nile Red efflux; inhibition, % at 10 µM;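 active = plate passing quality check with inhibition over a set limit, or well fluorescence over plate mean plus 4 SD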;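 also: Nile Red retained in pooled yeast measured as flow cytometry median fluorescence; 0% = buffer negative control and 100% = Enniatin B positive control; higher means more Nile Red kept so more efflux inhibition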
PvdQ inh: P. aeruginosa PvdQ acylase inhibition; purified PvdQ acylase, fluorescence plate reader; hit rate 0.063% among 340,000; inhibition, % at 10 µM; in the data active = inhibition above about 30%, passing the limit was not always enough;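 also: 0% = vehicle neutral wells and 100% = reference inhibitor wells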
PDI turbidity: blocks human protein disulfide isomerase activity | PDI insulin aggregation turbidity, A650, 90 min | P07237 | inhibition, % at 10 µM | hit rate 0.052% among 350,000 | AID 588391;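 active = mean inhibition across replicates of 30% or more, whatever share of single replicates reach that level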
Rtt109 Vps75: C. albicans Rtt109 histone acetyltransferase inhibition; Q5AAJ8; purified Rtt109/Vps75, ThioGlo CoA-SH fluorescence, 4 h; hit rate 0.16% among 330,000; AID 540336; inhibition, % at 34.9 µM;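 active = inhibition of at least 50% in every replicate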
Target sequence (Q5AAJ8 whole entry, looked up): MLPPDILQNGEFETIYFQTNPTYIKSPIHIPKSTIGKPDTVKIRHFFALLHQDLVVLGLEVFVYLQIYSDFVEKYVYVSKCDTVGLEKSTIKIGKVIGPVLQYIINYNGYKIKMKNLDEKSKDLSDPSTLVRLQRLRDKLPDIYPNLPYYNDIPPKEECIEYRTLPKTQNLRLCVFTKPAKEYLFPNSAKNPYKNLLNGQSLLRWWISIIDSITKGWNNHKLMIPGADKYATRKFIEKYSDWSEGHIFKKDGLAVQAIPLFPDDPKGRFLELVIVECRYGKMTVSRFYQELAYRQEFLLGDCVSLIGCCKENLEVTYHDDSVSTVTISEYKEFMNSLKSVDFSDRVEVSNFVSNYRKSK
ERp5 inh: blocks human ERp5 reductase activity on insulin; Q15084; AID 651711; inhibition, % at 9.99 µM; ERp5 insulin aggregation, absorbance 650 nm, 90 min; hit rate 0.05% among 350,000;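 active = mean replicate inhibition above about 25%, with every replicate also reaching it, limit read from the data, passing the limit was not always enough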
Yeast cmpd fluor: compound fluorescence in yeast efflux pump counter-screen. S. cerevisiae AD/pABC3, flow cytometry. fluorescence ratio to DMSO, % at 10 µM. hit rate 4% among 1,700. shares compounds with Efflux pump mplx;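 active = fluorescence ratio to DMSO above its plate's cutoff, the plate mean ratio plus 5 SD, cut at about 210% in these data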;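 also: unstained yeast with no Nile Red so the signal is compound autofluorescence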
Mdr1 pump inh: Candida Mdr1 efflux pump inhibition; hit rate 1% among 1,700; inhibition, % at 10 µM; shares compounds with Efflux pump mplx; AID 588518; S. cerevisiae AD/CaMDR1, Nile Red efflux, flow cytometry; in the data active = inhibition above about 26%;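 also: 0% = DMSO vehicle and 100% = reference inhibitor; higher means more Nile Red retained so more efflux inhibition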
CaCdr2 efflux inh: inhibitors of Candida albicans Cdr2 efflux pump; S. cerevisiae AD/CaCDR2, Nile Red retention, flow cytometry; shares compounds with Efflux pump mplx; Nile Red retention ratio vs DMSO, % at 10 µM; hit rate 4% among 1,700; in the data active = Nile Red retention ratio vs DMSO above about 190%;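 also: higher ratio means more blocking of Cdr2 efflux of the dye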
Cdr1 pump inh: blocks the Candida albicans Cdr1 efflux pump in yeast; hit rate 1% among 1,700; S. cerevisiae AD/CaCDR1, Nile Red efflux, flow cytometry; shares compounds with Efflux pump mplx; inhibition, % at 10 µM;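 active = inhibition above the screen-wide mean plus twice its standard deviation, cut at about 32% in these data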
* = called active by the depositor; . = no result shown; + = active, no number. The list is not random: actives were taken first. Their share in the collection is about 0.54%.

SMILES	Efflux pump mplx	PvdQ inh	PDI turbidity	Rtt109 Vps75	ERp5 inh	Yeast cmpd fluor	Mdr1 pump inh	CaCdr2 efflux inh	Cdr1 pump inh
Cc1cc(C)nc(NS(=O)(=O)c2ccc(NC(=O)c3ccc(S(=O)(=O)N(C)C)cc3)cc2)n1	0	5	-3	6	-1	.	.	.	.
O=c1[nH]c(C2CCN(S(=O)(=O)c3ccc4c(c3)OCCO4)CC2)nc2c1nnn2Cc1ccc(F)cc1	2	-10	-3	-3	2	94	0	102	0
COc1ccc(/C=C(\C#N)C(=O)Nc2cc(S(=O)(=O)N3CCCCC3)ccc2N2CCCCC2)cc1	0.5*	-4	-3	-6	.	126	0	114	0
C/C(=N\NC(=O)CC1(C)OCCO1)c1cccs1	6.5*	18	1	-5	.	100	0	100	0
COc1ccc(NC(=O)N(C)C[C@H]2Oc3ccc(NC(=O)CCN4CCOCC4)cc3CC(=O)N([C@H](C)CO)C[C@@H]2C)cc1	.	.	.	.	5	.	.	.	.
Cc1ccc(C(C)(C)C)cc1S(=O)(=O)N1CCC(C(=O)N2CCN(c3ccc(O)cc3)CC2)CC1	0.8*	6	-7	2	-1	117	0	118	0
Nc1c(C(=O)c2ccccc2)oc2ccc(Br)cc12	0	-5	1	3	.	.	.	.	.
COC(=O)C1=C(C)Nc2sc(C(N)=O)c(N)c2C1c1ccncc1 (stereo not given)	0	0	0	-104	-1	.	.	.	.
Cn1c(COc2ccccc2)nnc1SCC(=O)Nc1ccc2c(c1)OCO2	0	-14	1	-3	-7	.	.	.	.
O=C(Nc1ccc(S(=O)(=O)Nc2ncccn2)cc1)c1cccc(Br)c1	0	-12	-1	3	5	.	.	.	.
CC(=O)Nc1ccc(-c2cn3cc(C)ccc3n2)cc1	6.5*	10	-27	13	.	99	0	89	0
O=C(Nc1sc2c(c1C(=O)O)CCC2)c1ccccc1Cl	0.5*	-13	-25	4	-1	100	0	107	0
COc1ccc(OC)c(C2CC(=O)N3CN(c4cccc(Cl)c4)CSC3=C2C#N)c1 (stereo not given)	0	-14	.	-2	-10	.	.	.	.
Cc1ccc2nc(SCC(=O)N3CCN(C(=O)c4ccco4)CC3)[nH]c2c1	-4	-9	-2	1	.	.	.	.	.
Cc1cccc(N=Nc2c(O)[nH]c3ccc(Br)cc23)c1	0	-11	-5	12	3	.	.	.	.
C[C@@H]1CN([C@@H](C)CO)C(=O)c2cc(NC(=O)Nc3ccc(C(F)(F)F)cc3)ccc2O[C@@H](C)CCCCO[C@H]1CN(C)Cc1ccncc1	.	.	.	.	-4	.	.	.	.
COc1ccccc1N=Nc1c(O)[nH]c2ccc(Br)cc12	0.4*	-20	-7	-2	-3	107	0	116	0
CCOC(=O)c1nc(Nc2ccccc2CC)c2ccccc2n1	0	-6	1	-2	-1	.	.	.	.
COc1ccc(CC(=O)OCC(=O)NC(=O)NC23CC4CC(CC(C4)C2)C3)cc1	0.7*	-6	0	10	.	113	0	106	0
O=C(C[C@@H]1C=C[C@H](NC(=O)Cc2ccccn2)[C@H](CO)O1)NCCc1ccccc1	.	.	.	.	22	.	.	.	.
O=C(CSc1nc2nc3c(cc2c(=O)n1-c1ccccc1)CCCC3)Nc1cccc2ccccc12	1.1*	-14	-10	3	-5	95	0	142	0
Cc1noc(C)c1NC(=O)N(C)C[C@H]1OCCCC[C@H](C)Oc2ccc(NS(=O)(=O)c3cccs3)cc2C(=O)N([C@H](C)CO)C[C@@H]1C	.	.	.	.	-2	.	.	.	.
O=C1/C(=C/c2ccccn2)SC(=S)N1Nc1ncc(C(F)(F)F)cc1Cl	.	-13	4	-2	-12	100	0	92	0
Cc1noc(C)c1NC(=O)Nc1ccc2c(c1)C(=O)N([C@@H](C)CO)C[C@@H](C)[C@@H](CN(C)C(=O)Nc1ccc3c(c1)OCO3)OCCCC[C@@H](C)O2	.	.	.	.	0	.	.	.	.
O=C(Nc1ccc(Cl)c(Cl)c1)N[C@H]1CC[C@H](CCn2cc(C3CCCCC3)nn2)O[C@@H]1CO	.	.	.	.	-1	.	.	.	.
O=C(O)CC(NCc1ccco1)C(=O)OCC1CCCO1 (stereo not given)	0.7*	-16	-1	-6	.	104	0	94	0
COc1ccc2sc(-c3ccccc3OC)c(-c3ccc(OCCN(C)C)cc3)c2c1	196*	-5	-5	8	5	124	2	+	1
